Data reported in PubChem BioAssay (EPA / NIEHS).
“And” between values parts separate entries of the source, which are not always exact repeats. Identical values can stand only once. Some compounds were tested as several samples or in several runs, with calls that do not always agree. The source made the active and inactive calls. Rule for the calls: active = hit-call score of the fitted dose curve at least 0.9, where 1 is the maximum; inactive = score below 0.9.

Legend:
[1] = read-out: TIMP metallopeptidase inhibitor 1 (TIMP1), TIMP1 (gene 7076); assay: BSK_MyoF_TIMP1: BioMAP Diversity Plus: MyoF Assay for TIMP metallopeptidase inhibitor 1 (TIMP1) Biomarker Activity (AID 2284269); conditions: primary human lung fibroblasts
In short: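 Fibroblasts from human lung are dosed with chemical, cultured 24 h, and assayed for TIMP-1 by ELISA. Increases over the DMSO baseline are scored, with SRB total-protein staining run in parallel for cytotoxicity.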

[2] = read-out: Matrix Metallopeptidase 1 (MMP1), MMP1 (gene 4312); assay: BSK_BF4T_MMP1: BioMAP Diversity Plus: BF4T Assay for Matrix Metallopeptidase 1 (MMP1) Biomarker Activity (AID 2284270); conditions: primary human bronchial epithelial cells with fibroblasts
In short: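 Co-culture of human bronchial epithelial cells and dermal fibroblasts; MMP-1 levels measured by ELISA 24 hours after chemical dosing, relative to DMSO. Cytotoxicity checked in parallel cultures by SRB total-protein staining.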

[3] = read-out: Matrix Metallopeptidase 3 (MMP3), MMP3 (gene 4314); assay: BSK_BF4T_MMP3: BioMAP Diversity Plus: BF4T Assay for Matrix Metallopeptidase 3 (MMP3) Biomarker Activity (AID 2284271); conditions: primary human bronchial epithelial cells with fibroblasts
In short: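 Co-culture of human bronchial epithelial cells and dermal fibroblasts dosed 24 h; MMP-3 measured by ELISA, positive-direction fit versus DMSO. Cytotoxicity tracked by SRB total-protein staining (560 nm) in parallel cultures.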

[4] = read-out: Tissue plasminogen activator (tPA), PLAT (gene 5327); assay: BSK_BF4T_tPA: BioMAP Diversity Plus: BF4T Assay for Tissue plasminogen activator (tPA) Biomarker Activity (AID 2284272); conditions: primary human bronchial epithelial cells with fibroblasts
Protocol: (§1) BSK_BF4T is a cell-based, multiplexed-readout assay that uses bronchial epithelial cells and dermal fibroblasts, a human vascular primary cell, with measurements taken at 24 hours after chemical dosing in a microplate: 96-well plate.BSK_BF4T_tPA is an assay component measured in the BSK_BF4T assay. It measures tPA antibody related to regulation of gene expression using ELISA technology.Data from the assay component BSK_BF4T_tPA was analyzed at the endpoint, BSK_BF4T_tPA, in the positive analysis fitting direction relative to DMSO as the negative control and baseline of activity. Using a type of binding reporter, gain or loss-of-signal activity can be used to understand protein changes. To generalize the intended target to other relatable targets, this assay endpoint is annotated to the 'protease' intended target family, where the subfamily is 'serine protease'.
(§2) The levels of cell surface (or secreted, indicated by the prefix "s") biomarker endpoints were measured by ELISA. Overt cytotoxicity to cells in confluent adherent cultures (all systems other than the BT system) was assessed by measuring total protein levels using sulforhodamine B (SRB) staining in parallel cultures at the time of biomarker measurements, indicated as SRB endpoints. For proliferation assays for adherent cell types, individual cell types are cultured at sub-confluence and relative cell numbers quantified by SRB staining at time points optimized for each system (48 h: 3C and CASM3C systems; 72 h: BT and HDF3CGF systems; 96 h: SAg system). SRB was performed by staining cells with 0.1% SRB after fixation with 10% TCA and reading wells at 560 nm.Viability and proliferation of PBMC (T cells) was quantified by Alamar Blue reduction for the SAg and BT systems. […] Then, Alamar Blue (20 uL/well) (Invitrogen, Cat DAL1100) was added for 6 h, and the plates were read with a fluorescence microplate reader at 546/580 nm (excitation/emission). […] Plates were read after 6 h.

[5] = read-out: Plasminogen Activator Inhibitor-1 (PAI1), SERPINE1 (gene 5054); assay: BSK_BF4T_PAI1: BioMAP Diversity Plus: BF4T Assay for Plasminogen Activator Inhibitor-1 (PAI1) Biomarker Activity (AID 2284273); conditions: primary human bronchial epithelial cells with fibroblasts
In short: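 Co-culture of human bronchial epithelial cells and dermal fibroblasts exposed to compound for 24 h. PAI-1 measured by ELISA; activity fitted in positive direction versus DMSO. Parallel SRB staining assessed overt cytotoxicity.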

[6] = BSK_BF4T_SRB: Viability Assessment in the BioMAP Diversity Plus: BF4T Assay (AID 2284274); conditions: primary human bronchial epithelial cells with fibroblasts
In short: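 Co-culture of human bronchial epithelial cells and dermal fibroblasts (BioMAP BF4T) exposed 24 h. Total protein by sulforhodamine B staining (0.1% SRB after 10% TCA fixation, 560 nm) in parallel cultures; fitted vs DMSO.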

[7] = read-out: urokinase Plasminogen Activator (uPA), PLAU (gene 5328); assay: BSK_BF4T_uPA: BioMAP Diversity Plus: BF4T Assay for urokinase Plasminogen Activator (uPA) Biomarker Activity (AID 2284275); conditions: primary human bronchial epithelial cells with fibroblasts
In short: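 Co-culture of human bronchial epithelial cells and dermal fibroblasts; uPA quantified by ELISA 24 hours after dosing, fitted relative to DMSO. Parallel SRB total-protein staining assessed overt cytotoxicity.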

[8] = read-out: Matrix Metallopeptidase 9 (MMP9), MMP9 (gene 4318); assay: BSK_BF4T_MMP9: BioMAP Diversity Plus: BF4T Assay for Matrix Metallopeptidase 9 (MMP9) Biomarker Activity (AID 2284276); conditions: primary human bronchial epithelial cells with fibroblasts
Protocol: as §1, with “plate.BSK_BF4T_MMP9” for “plate.BSK_BF4T_tPA”, “MMP-9” for “tPA”, “BSK_BF4T_MMP9” for “BSK_BF4T_tPA”, “BSK_BF4T_MMP9,” for “BSK_BF4T_tPA,”, “'matrix metalloproteinase'.” for “'serine protease'.”
as §2

[9] = read-out: Interleukin-8 (IL8), CXCL8 (gene 3576); assay: BSK_IMphg_IL8: BioMAP Diversity Plus: IMphg Assay for Interleukin-8 (IL8) Biomarker Activity (AID 2284277); conditions: primary human endothelial cells with macrophages
In short: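 Co-culture of human venular endothelial cells and macrophages exposed to chemicals for 24 h; IL-8 quantified by ELISA and compared against the DMSO baseline, with SRB total-protein staining in parallel cultures for cytotoxicity.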

[10] = read-out: Intercellular Adhesion Molecule 1 (ICAM1), ICAM1 (gene 3383); assay: BSK_BE3C_ICAM1: BioMAP Diversity Plus: BE3C Assay for Intercellular Adhesion Molecule 1 (ICAM1) Biomarker Activity (AID 2284278); conditions: primary human bronchial epithelial cells;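 for outcome: cell-surface ICAM-1 protein level quantified by ELISA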
Protocol: BSK_BE3C is a cell-based, multiplexed-readout assay that uses bronchial epithelial cell, a human lung primary cell, with measurements taken at 24 hours after chemical dosing in a 96-well plate.BSK_BE3C_ICAM1 is an assay component measured in the BSK_BE3C assay. It measures ICAM-1 antibody related to regulation of gene expression using ELISA technology.Data from the assay component BSK_BE3C_ICAM1 was analyzed at the endpoint, BSK_BE3C_ICAM1, in the positive analysis fitting direction relative to DMSO as the negative control and baseline of activity. Using a type of binding reporter, gain or loss-of-signal activity can be used to understand protein changes. To generalize the intended target to other relatable targets, this assay endpoint is annotated to the 'cell adhesion molecules' intended target family, where the subfamily is 'Immunoglobulin CAM'.
as §2

Compound | outcome [1] | outcome [2] | outcome [3] | AC50 [4] | outcome [4] | outcome [5] | outcome [6] | outcome [7] | outcome [8] | AC50 [9] | outcome [9] | outcome [10] | AC50 [3] | AC50 [8] | AC50 [10]
O=C(O)C(F)(F)C(F)(F)C(F)(F)C(F)(F)C(F)(F)C(F)(F)C(F)(F)F | inactive | inactive | inactive | 30 µM (active) and 1.85 µM (active) | inactive | inactive | inactive | inactive | inactive | 20.5 µM (active) and 20.3 µM (active) and 25.2 µM (active) | inactive | inactive | – | – | –
ClC1C(Cl)C(Cl)C(Cl)C(Cl)C1Cl (stereo unspecified) | inactive | – | – | – | – | – | – | – | – | – | – | – | – | – | –
O=S(=O)(O)C(F)(F)C(F)(F)C(F)(F)C(F)(F)C(F)(F)C(F)(F)C(F)(F)C(F)(F)F | inactive | inactive | inactive | – | inactive | inactive | inactive | inactive | inactive | – | inactive | inactive | 14.7 µM (active) | 17.1 µM (active) | 49.3 µM (active) and 53.4 µM (active)
